This passage reports composite z-score results from PubChem BioAssay.

Sequence of Follistatin-related protein 3 (Homo sapiens) (O95633 whole entry, looked up): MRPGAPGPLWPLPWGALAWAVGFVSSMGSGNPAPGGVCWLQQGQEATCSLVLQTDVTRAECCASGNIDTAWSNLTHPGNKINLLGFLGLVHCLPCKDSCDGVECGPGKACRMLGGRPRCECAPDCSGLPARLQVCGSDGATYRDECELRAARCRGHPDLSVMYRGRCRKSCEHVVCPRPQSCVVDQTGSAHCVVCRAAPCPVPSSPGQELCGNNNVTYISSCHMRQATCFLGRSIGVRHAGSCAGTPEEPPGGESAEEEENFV

The first test concerns the target Follistatin-related protein 3 (Homo sapiens) (UniProt O95633). Briefly: FSTL3 binders on small-molecule microarrays, primary screen, biochemical, small-molecule microarray, 635 nm fluorescence (AID 1105).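 Also: score merges emission near 667 nm and signal to noise per printed spot across three slides.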 To be noted: FSTL3 binding, higher = more signal.
For the molecule `Cc1ccc(S[C@]2(C(=O)O)CC(=O)N(Cc3ccccc3C(F)(F)F)[C@@H]2c2ccc(CO)cc2)cc1`, the composite z-score is -0.894.

For the molecule `C=CCN1C(=O)[C@@]2(O[C@@H](CCO)[C@H]([Si](C)(C)c3ccc(OC)cc3)[C@H]2C)c2cc(NC(=O)[C@H](C)O)ccc21`, the composite z-score came out at 0.254.

`CN1C(=O)C2C=CC(C(O)COCc3ccccc3)N(Nc3ccccc3)C2C1=O` (stereo not given) displayed a composite z-score of 1.06.

Consider `C=CCC(OC(C)=O)[C@@H]1[C@@H](N(Cc2cc3ccccc3o2)C(=O)Cc2ccc(OC)cc2)c2cc(OCCCO)ccc2N1C(=O)c1ccc(-c2ccccc2)cc1` (stereo not given in full), for which the composite z-score is -0.272.

Consider `CC1CC/C=C\[C@H]2OC34C=CCN(c5ccc(Cl)cc5)C(=O)[C@H]3N(C(CO)C(C)C)C(=O)[C@]4(C)C2C(=O)O1` (stereo not given in full), for which the composite z-score was -0.786.

Take `COCCOC(=O)N1C(=O)[C@@]2(c3cc(C#CC4(O)CCCCCC4)ccc31)[C@H](C(=O)N1CCc3cc(OC)c(OC)cc3C1)[C@H]1C(=O)O[C@H](c3ccccc3)[C@H](c3ccccc3)N1[C@@H]2c1ccccc1OCCO`: the composite z-score was 1.42.

Take `CC(C)C(CO)N1C(=O)[C@@H]2[C@H]3C(=O)OCC=C[C@H]3OC23C=CCN(Cn2nnc4ccccc42)C(=O)[C@@H]13` (stereo not given in full): the composite z-score is -1.41.

Molecule `O=C1C2C=CC(C(O)c3ccc(Br)cc3)N(Nc3ccccc3)C2C(=O)N1c1ccccc1` (stereo not given) gave a composite z-score of 0.429.

The molecule `CN(C)CCCCNC(=O)[C@H]1C[C@H]2C(=O)N[C@@H](CCCC[N+](C)(C)C)C(=O)N2[C@H]1c1cccc(OCCO)c1` had a composite z-score of 0.738.

Regarding `O=C1C2C=CC(C(O)c3ccccn3)N(Nc3ccccc3)C2C(=O)N1c1ccccc1` (stereo not given), the composite z-score is -0.656.

`COC(=O)[C@@]1(Cc2ccc(OC)cc2)[C@H]2c3cc(C(=O)N(C)C)n(CCF)c3C[C@H]2CN1C(=O)c1ccccc1` returned a composite z-score of 1.03.

For the molecule `COC(=O)[C@@]1(Cc2ccccc2N=[N+]=[N-])N=C(c2ccc(OCCCO)cc2)O[C@H]1c1ccccc1`, the composite z-score is 0.666.

As to `C=CCC(OC(C)=O)[C@@H]1[C@@H](N(Cc2cccc3ccccc23)C(=O)c2ccc(C)cc2)c2cc(OCCCO)ccc2N1C(=O)c1ccc2ccccc2c1` (stereo not given in full), the composite z-score came to 0.421.

With `O=C(NCc1ccccc1)[C@]1(Cc2ccccc2)N=C(c2ccc(OCCCO)cc2)O[C@@H]1c1ccccc1`, the composite z-score is -0.11.

Molecule `O=C1O[C@@H](c2ccccc2)[C@@H](c2ccccc2)N2[C@@H](c3ccc(O)cc3)[C@]3(C(=O)Nc4ccc(C#CC5(O)CCCCCC5)cc43)[C@@H](C(=O)N3CCN(c4ncccn4)CC3)[C@H]12` came in with a composite z-score of 0.639.

The molecule `COCC(=C=CC[C@@H](O)c1ccccc1OCCO)C[C@@H](O)c1ccccn1` displayed a composite z-score of 0.322.

As to `C#CCNS(=O)(=O)N(C)C`, the composite z-score amounted to 0.31.

In turn, `C=CCC(OC(C)=O)[C@@H]1[C@@H](N(Cc2ccc(-c3cccc(C(F)(F)F)c3)o2)C(=O)c2cccc3ccccc23)c2cc(OCCCO)ccc2N1C(=O)c1ccc(-c2ccccc2)cc1` (stereo not given in full) gave a composite z-score of 0.248.

`COCCOC(=O)N1C(=O)[C@@]2(c3cc(C#CCC(C(=O)OC)C(=O)OC)ccc31)[C@H](c1ccc(OCCO)cc1)N1[C@H](c3ccccc3)[C@H](c3ccccc3)OC(=O)[C@H]1[C@@H]2C(N)=O` returned a composite z-score of 1.26.

Molecule `CCCC[C@H]1OB(O)C[C@H]2C1=C(COc1ccccc1)Cn1c(=O)n(-c3ccccc3)c(=O)n12` showed a composite z-score of 1.01.

The target of the next test is Dickkopf-related protein 1 (Homo sapiens) (UniProt O94907). Briefly: DKK1 binders on small-molecule microarrays, primary screen, biochemical, small-molecule microarray, 635 nm fluorescence scan (AID 1106).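 Also: score merges emission near 667 nm with signal to noise over three replicate slides.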 To be noted: DKK1 binding, higher = more signal.
Sequence of Dickkopf-related protein 1 (Homo sapiens) (O94907 whole entry, looked up): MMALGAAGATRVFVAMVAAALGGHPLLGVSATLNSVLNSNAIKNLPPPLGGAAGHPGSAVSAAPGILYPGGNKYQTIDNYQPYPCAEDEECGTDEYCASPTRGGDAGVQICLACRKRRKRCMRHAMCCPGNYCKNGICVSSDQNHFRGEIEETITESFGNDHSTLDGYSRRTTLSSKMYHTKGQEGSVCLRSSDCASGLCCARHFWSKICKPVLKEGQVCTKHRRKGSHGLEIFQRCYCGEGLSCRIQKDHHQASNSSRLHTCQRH
As to `COC(=O)[C@@]1(Cc2ccccc2)[C@H]2c3cc(C(=O)N4CCCC4)n(Cc4ccccc4)c3C[C@H]2CN1C(=O)c1ccccc1`, the composite z-score was -0.197.

`CC(C)C[C@@H]1NC(=O)[C@@]23C(=O)N[C@@H](Cc4ccccc4)C2[C@H](C)[C@@]2(C)O[C@H]2C3/C=C/C/C=C\CNC(=O)[C@@H]2CCCN2C1=O` (stereo not given in full) had a composite z-score of 0.534.

Turning to `COC(=O)[C@@]1(Cc2ccc(OC)cc2)[C@H]2c3cc(C(=O)N4CCCC4)n(CCF)c3C[C@H]2CN1C(=O)c1ccccc1`, the composite z-score was -0.226.

With `C=C(/C(=C/C[C@@H](OC(=O)c1ccncc1)c1cccc(OCCO)c1)c1cc(C(=O)OC)ccc1OC)C(C)C`, the composite z-score worked out at 0.0661.

Regarding `O=C(CS)NCCCCCNC(=O)[C@@H]1C[C@@H]2C(=O)N3CCC[C@H]3C(=O)N2[C@@H]1c1ccc(O)cc1`, the composite z-score was determined as 0.219.

`COc1cccc(C)c1NC(=O)O[C@H]1[C@H](OC(=O)Nc2ccccc2)[C@H](OC(=O)Nc2ccccc2)[C@@H](OC)O[C@@H]1CO`: the composite z-score was -0.294.

Take `COc1ccc(C#Cc2ccc3c(c2)[C@]2(C(=O)N3)[C@H](C(=O)O)[C@H]3C(=O)O[C@H](c4ccccc4)[C@H](c4ccccc4)N3[C@@H]2c2ccc(OCCO)cc2)cc1`: the composite z-score was determined as 0.195.

As for `COc1cc2c(cc1OC)CN(C(=O)[C@@H]1[C@H]3C(=O)O[C@H](c4ccccc4)[C@H](c4ccccc4)N3[C@H](c3ccc(O)cc3)[C@@]13C(=O)Nc1ccc(C#CCNC(N)=O)cc13)CC2`, the composite z-score was -0.162.

In the case of `COc1ccc([Si](C)(C)[C@@H]2[C@@H](CCO)O[C@]3(C(=O)N(Cc4cccc(N5C(=O)COc6ccccc65)c4)c4ccccc43)[C@H]2C)cc1`, the composite z-score is -0.466.

In turn, `Cc1ccc(-c2cccc(=O)o2)cc1` showed a composite z-score of 0.184.

Regarding `COC(=O)c1ccc(OC)c(/C=C\CC(CCc2ccccc2)OC(C)=O)c1` (stereo not given), the composite z-score came to 0.239.

On to `C=C(C(=O)CC[C@H](OC(=O)c1cccnc1)c1ccc(OCCO)cc1)C(C)C`, for which the composite z-score was -0.17.

On to `CCCC=C(CCC)[C@@H](NS(=O)(=O)c1cccc2cccnc12)c1ccc(C(=O)OC)cc1`, for which the composite z-score stood at 0.726.

The molecule `CC(C)CCC[C@@H](C)[C@H]1CC[C@@]2(C)C3=C(CC[C@]12C)[C@@]1(C)CC[C@H](OC(=O)c2ccc(N)cc2)C(C)(C)C1CC3` (stereo not given in full) gave a composite z-score of 1.4.

`C[C@H]1ON(c2ccccc2)[C@@H](c2ccccc2)[C@@H]1C(=O)N1C(=O)OC[C@@H]1c1ccccc1` came in with a composite z-score of 0.289.

On to `Cc1ccc(S[C@]2(C(=O)O)CC(=O)N(Cc3ccccc3C(F)(F)F)[C@@H]2c2ccc(CO)cc2)cc1`, for which the composite z-score is -1.03.

With `C=CCN1C(=O)[C@@]2(O[C@@H](CCO)[C@H]([Si](C)(C)c3ccc(OC)cc3)[C@H]2C)c2cc(NC(=O)[C@H](C)O)ccc21`, the composite z-score was 0.147.

In turn, `CN1C(=O)C2C=CC(C(O)COCc3ccccc3)N(Nc3ccccc3)C2C1=O` (stereo not given) returned a composite z-score of 0.0378.

Take `C=CCC(OC(C)=O)[C@@H]1[C@@H](N(Cc2cc3ccccc3o2)C(=O)Cc2ccc(OC)cc2)c2cc(OCCCO)ccc2N1C(=O)c1ccc(-c2ccccc2)cc1` (stereo not given in full): the composite z-score was -0.45.

With `CC1CC/C=C\[C@H]2OC34C=CCN(c5ccc(Cl)cc5)C(=O)[C@H]3N(C(CO)C(C)C)C(=O)[C@]4(C)C2C(=O)O1` (stereo not given in full), the composite z-score was -0.717.

`COCCOC(=O)N1C(=O)[C@@]2(c3cc(C#CC4(O)CCCCCC4)ccc31)[C@H](C(=O)N1CCc3cc(OC)c(OC)cc3C1)[C@H]1C(=O)O[C@H](c3ccccc3)[C@H](c3ccccc3)N1[C@@H]2c1ccccc1OCCO` showed a composite z-score of 1.69.

Turning to `CC(C)C(CO)N1C(=O)[C@@H]2[C@H]3C(=O)OCC=C[C@H]3OC23C=CCN(Cn2nnc4ccccc42)C(=O)[C@@H]13` (stereo not given in full), the composite z-score is -1.18.

On to `O=C1C2C=CC(C(O)c3ccc(Br)cc3)N(Nc3ccccc3)C2C(=O)N1c1ccccc1` (stereo not given), for which the composite z-score is -0.25.

On to `CN(C)CCCCNC(=O)[C@H]1C[C@H]2C(=O)N[C@@H](CCCC[N+](C)(C)C)C(=O)N2[C@H]1c1cccc(OCCO)c1`, for which the composite z-score is 0.797.

Regarding `O=C1C2C=CC(C(O)c3ccccn3)N(Nc3ccccc3)C2C(=O)N1c1ccccc1` (stereo not given), the composite z-score was -0.341.

As to `COC(=O)[C@@]1(Cc2ccc(OC)cc2)[C@H]2c3cc(C(=O)N(C)C)n(CCF)c3C[C@H]2CN1C(=O)c1ccccc1`, the composite z-score was -0.123.

With `COC(=O)[C@@]1(Cc2ccccc2N=[N+]=[N-])N=C(c2ccc(OCCCO)cc2)O[C@H]1c1ccccc1`, the composite z-score was -0.385.

In the case of `C=CCC(OC(C)=O)[C@@H]1[C@@H](N(Cc2cccc3ccccc23)C(=O)c2ccc(C)cc2)c2cc(OCCCO)ccc2N1C(=O)c1ccc2ccccc2c1` (stereo not given in full), the composite z-score was 0.181.

As for `O=C(NCc1ccccc1)[C@]1(Cc2ccccc2)N=C(c2ccc(OCCCO)cc2)O[C@@H]1c1ccccc1`, the composite z-score was -0.565.

As to `O=C1O[C@@H](c2ccccc2)[C@@H](c2ccccc2)N2[C@@H](c3ccc(O)cc3)[C@]3(C(=O)Nc4ccc(C#CC5(O)CCCCCC5)cc43)[C@@H](C(=O)N3CCN(c4ncccn4)CC3)[C@H]12`, the composite z-score was determined as 0.226.

Molecule `COCC(=C=CC[C@@H](O)c1ccccc1OCCO)C[C@@H](O)c1ccccn1` came in with a composite z-score of 0.0514.

As to `C#CCNS(=O)(=O)N(C)C`, the composite z-score was determined as 0.216.

In the case of `C=CCC(OC(C)=O)[C@@H]1[C@@H](N(Cc2ccc(-c3cccc(C(F)(F)F)c3)o2)C(=O)c2cccc3ccccc23)c2cc(OCCCO)ccc2N1C(=O)c1ccc(-c2ccccc2)cc1` (stereo not given in full), the composite z-score was 0.518.

In turn, `COCCOC(=O)N1C(=O)[C@@]2(c3cc(C#CCC(C(=O)OC)C(=O)OC)ccc31)[C@H](c1ccc(OCCO)cc1)N1[C@H](c3ccccc3)[C@H](c3ccccc3)OC(=O)[C@H]1[C@@H]2C(N)=O` had a composite z-score of 0.57.

`CCCC[C@H]1OB(O)C[C@H]2C1=C(COc1ccccc1)Cn1c(=O)n(-c3ccccc3)c(=O)n12` displayed a composite z-score of 0.203.
